JMJD2A Tudor = blocks the human JMJD2A Tudor domain; O75164; 4.4% of 390,000 active; Potency, µM (highest dose often 114 µM), inactives show top-dose activity change, negative = inhibition, actives largely listed as inhibitors; AlphaScreen JMJD2A-Tudor / H3K4me3 peptide binding; further: on the % scale 0 is the no-effect control and ±100 the full control effect; nearly all actives have a fitted effect of over 50% in size
Target sequence (O75164 whole entry, looked up, the tested form may be a part): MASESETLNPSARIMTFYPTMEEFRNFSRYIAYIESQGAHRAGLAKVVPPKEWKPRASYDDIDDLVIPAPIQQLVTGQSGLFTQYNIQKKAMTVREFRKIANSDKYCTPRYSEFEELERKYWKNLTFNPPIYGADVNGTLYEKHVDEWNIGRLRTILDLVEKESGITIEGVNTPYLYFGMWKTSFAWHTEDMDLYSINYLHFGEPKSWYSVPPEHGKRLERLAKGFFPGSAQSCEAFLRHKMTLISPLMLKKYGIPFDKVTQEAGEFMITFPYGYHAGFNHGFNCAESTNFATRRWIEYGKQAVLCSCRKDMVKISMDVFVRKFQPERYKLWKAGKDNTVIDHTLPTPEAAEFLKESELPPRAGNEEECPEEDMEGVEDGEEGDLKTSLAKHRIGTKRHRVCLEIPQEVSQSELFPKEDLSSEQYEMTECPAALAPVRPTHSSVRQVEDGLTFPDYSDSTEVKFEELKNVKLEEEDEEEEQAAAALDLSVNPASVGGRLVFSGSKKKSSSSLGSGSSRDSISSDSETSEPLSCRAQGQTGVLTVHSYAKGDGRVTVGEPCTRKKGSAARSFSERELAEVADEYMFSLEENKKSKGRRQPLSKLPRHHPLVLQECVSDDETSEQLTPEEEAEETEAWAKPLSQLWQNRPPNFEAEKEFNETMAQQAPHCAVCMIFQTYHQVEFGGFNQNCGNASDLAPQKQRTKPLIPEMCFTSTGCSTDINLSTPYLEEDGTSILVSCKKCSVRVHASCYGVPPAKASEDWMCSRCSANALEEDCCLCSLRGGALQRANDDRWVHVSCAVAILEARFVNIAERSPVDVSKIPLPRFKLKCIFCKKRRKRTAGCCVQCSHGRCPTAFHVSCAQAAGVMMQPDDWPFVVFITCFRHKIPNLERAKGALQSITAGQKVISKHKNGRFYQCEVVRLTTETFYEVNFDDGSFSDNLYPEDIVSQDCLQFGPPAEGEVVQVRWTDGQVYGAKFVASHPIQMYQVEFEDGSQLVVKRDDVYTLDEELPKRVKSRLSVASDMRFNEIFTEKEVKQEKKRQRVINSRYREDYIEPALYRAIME
BAZ2B inh = blocks human BAZ2B; Potency, µM (doses to about 114 µM), for the others: top-dose activity change, negative = inhibition, hits mostly inhibitors; 4.4% of 360,000 active; Q9UIF8; AlphaScreen BAZ2B-H3K14Ac peptide displacement; further: on the % scale 0 is the no-effect control and ±100 the full control effect; nearly all actives have a fitted effect of over 60% in size
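Compounds, titrated to a top concentration of 110 uM, were incubated 30 min at room temperature with preformed BAZ2B/acetyl-K14 H3 peptide complex (50 nM each). Proximity signal was measured by AlphaScreen after 20 min with beads.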
L3MBTL1 inh = blocks human L3MBTL1; Potency, µM (doses to about 57.1 µM), for inactives: top-dose activity, negative = inhibition, most hits filed as inhibitors; AlphaScreen L3MBTL1–H3K9me1 peptide binding; 0.66% of 230,000 active; Q9Y468; further: on the % scale 0 is the no-effect control and ±100 the full control effect; nearly all actives have a fitted effect of over 60% in size
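Read-out is AlphaScreen signal from streptavidin donor and nickel chelate acceptor beads (10 ug/mL final each) bridging L3MBTL1 (50 nM) and biotinylated K9-monomethylated H3(1-15) peptide (75 nM), after 30 min compound exposure at room temperature.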
HP1b binding inh = inhibitors of HP1-beta chromodomain binding to methylated histone tails; 0.56% of 390,000 active; AlphaScreen HP1-beta / biotin-H3K9me3 peptide binding; P83916; Potency, µM (top dose mostly 114 µM), inactives show at the highest dose activity change, negative = inhibition, hits mostly inhibitors; further: nearly all actives have a fitted effect of over 70% in size
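AlphaScreen: HP1-beta (50 nM) preformed 30 min with biotin-H3(1-18)K9me3 peptide (50 nM) in PBS pH 7.4, 0.01% Tween-20. Compound added for 30 min at RT, then streptavidin donor/nickel chelate acceptor beads (10 ug/mL) for 30 min.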
G9a block = G9a (human) methyltransferase inhibition; Q96KQ7; G9a H3K9 monomethylation, AlphaScreen, 2 h; Potency, µM (titrated, usually from 102 µM), without a hit: at the highest dose activity, negative = inhibition, usual class: inhibitors; 8.8% of 350,000 active; further: on the % scale 0 is the no-effect control and ±100 the full control effect; nearly all actives have a fitted effect of over 75% in size
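G9a (20 nM) preincubated 15 min RT with compounds, then 500 nM biotinylated H3K9 peptide and 20 uM SAM added; 2 h RT reaction. Monomethyl-H3K9 product detected by AlphaScreen with anti-H3K9me1 antibody, streptavidin donor and anti-rabbit IgG acceptor beads.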
The depositor's hits bear a star; ? = inconclusive; · = not tested or not shown; [ ] = dose if it differs, or a comment. Only some compounds are listed: those with a hit (about 11% of all), similar ones and a draw of the others. The call rests on the fitted dose curve; in most records, active means well fitted inhibition curve with a large enough effect; inconclusive means small, poorly fitted or top-dose-only effect; inactive means no such curve, though single readings can be large or run the other way. Potency means the concentration at half of the fitted maximal effect.

SMILES	JMJD2A Tudor	BAZ2B inh	L3MBTL1 inh	HP1b binding inh	G9a block
CC1CCn2c(nc3cc(C(=O)NCc4ccccc4)ccc32)C1 (stereo unspecified)	-7%	5%	·	29%[57 µM]	-2%[59 µM]
Nc1nc(CN2CCN(c3ccccc3F)CC2)nc(N2CCCc3ccccc32)n1	?	50µM*	-4%	3%	?
CCc1nnc(NS(=O)(=O)c2ccc(NC(=S)NC(=O)c3ccc(Br)cc3)cc2)s1	?	?	-5%	-21%	-20%[59 µM]
Cc1noc(C)c1C(=O)NNc1cc(Cl)ccc1Cl	-8%	-16%	-5%	1%	79µM*
COc1cc(/C=C2\N=C(C)OC2=O)cc(Cl)c1OC(C)=O	-1%	1%	·	11%	40µM*
CCCC1=Nc2cc(C(=O)N3CCCC3)ccc2Sc2ccc(C)cc21	18µM*	?	·	-12%	-6%
O=C(NCC1CCCO1)c1sc(=S)n2c1[nH]c(=O)c1ccc(C(=O)N3CCCCC3)cc12 (stereo unspecified)	?	?	-8%	-24%	45µM*
O=C(O)CCc1ccc(-c2cccs2)n1CCc1ccccc1	?	28µM*	-17%	34%	·
CCOC(=O)CSc1nc(N)c(C#N)c(-c2ccc(OCC)cc2)c1C#N	-10%	-4%	9%	20%	45µM*
Cc1ccc(/C=N/NC(=O)CN2C(=O)CSc3ccccc32)o1	-5%	-2%	·	25%	45µM*
CC(=O)NCCNC(=O)CCCn1c(=O)[nH]c2ccsc2c1=O	-10%	3%	·	22%	6%[59 µM]
COc1cccc(-c2nnc(NC(=O)c3ccc4ncsc4c3)o2)c1	-20%	79µM*	24%	25%	?
CCc1ccc(CNC(=O)C2CC(=O)N(C3CCCC3)C2)cc1 (stereo unspecified)	-14%	27%[57.1 µM]	·	20%	-2%
CS(=O)(=O)c1nc(-c2ccccc2)c(-c2ccccc2)[nH]1	-6%	?	-1%	3%	45µM*
CCOC(=O)C(=NC(C)CC)NNc1ccc(Br)cc1 (stereo unspecified)	?	?	-7%	-11%	13µM*
COc1ccc(Nc2ncc(C(=O)N3CCN(c4ccc(OC)cc4)CC3)c3ccccc23)cc1	?	-38%	·	8%	18µM*
COc1ccc(C2/C=C\CN(Cc3ccccc3)C(C)C(=O)N2Cc2ccc(F)cc2)cc1 (stereo unspecified)	-9%	·	·	9%	·
COC(=O)COc1ccc(NC(=O)C(c2ccccc2)c2ccccc2)cc1	-19%	?	?	-3%	-2%
CCN1CCn2c3c(c4cccc(C)c42)CCCC31 (stereo unspecified)	?	?	-6%	-7%	71µM*
CC1=C(C(=O)OCCBr)C(c2cccc3ccccc23)NC(=O)N1 (stereo unspecified)	-11%	-3%	·	-13%	79µM*
CC1CC(C)CN(CCCn2c(=S)[nH]c3ccccc3c2=O)C1 (stereo unspecified)	-15%	1%	·	50%	79µM*
COc1ccc(CCNC(=O)c2nc(-c3ccc(Cl)cc3)n3c2CCCCC3)c(OC)c1	18µM*	18µM*	·	-23%	13µM*
O=C(NCC1CCCO1)C1CCCN1C(=O)NC1CCCCC1 (stereo unspecified)	-15%	5%	4%	19%	15%
CCc1ccc(Nc2nc3ccccc3c(=O)s2)cc1	-1%	-2%	1%	39%	-5%[59 µM]
Cc1ccc(C)n1-c1ccc(C#N)cn1	-23%	-14%	?	-19%	-28%
SMILES	JMJD2A Tudor	BAZ2B inh	L3MBTL1 inh	HP1b binding inh	G9a block
CCOC(=O)N1CCN(CC(O)COc2c(OC)cccc2OC)CC1 (stereo unspecified)	?	1%	14%	28%	-11%[59 µM]
CN(C)CCNc1cc(-c2ccncc2)nc2ccccc12	-13%	?	0%	67%	22µM*
COc1ccccc1NC(=O)Cc1nnc(SCC(=O)Nc2ccccc2F)n1C	11µM*	0%	·	-14%	8%[59 µM]
CC1=NN(c2ccccc2)C(=O)/C1=C/C=C/C=C/N(C)C	?	13µM*	·	?	18µM*
O=C(COC(=O)Cc1ccc(S(=O)(=O)N2CCCCC2)s1)Nc1ccc2c(c1)OCO2	-27%	·	-6%	3%	22µM*
CCOC(=O)CCc1c(C)nc2cc(-c3cc(OC)cc(OC)c3)[nH]n2c1=O	-13%	·	·	35%	9%[59 µM]
S=C1NCN(C2CCCCC2)CN1Cc1ccccc1	-2%	7%	3%	25%	33%[59 µM]
Cc1ccc(-c2[nH]c3cc(C(=O)NCCCn4ccnc4)ccc3c(=O)c2O)cc1	-35%	56µM*	·	37%	19%[59 µM]
CCOC(=O)c1ccc(NC(=O)N2CCOc3ccccc32)cc1	-9%	-17%	·	40%	7%[59 µM]
CCOCCCNC(=O)C(Cc1ccccc1)NS(=O)(=O)c1ccc2c(c1)c(=O)n(C)c(=O)n2C (stereo unspecified)	-2%	0%	·	13%	-23%
O=C1CCc2cc([S+](=O)([O-])NC3CCOCC3)ccc2N1	-16%	·	·	·	·
COc1ccc(C(=O)NC(=S)N2CCOCC2)cc1Br	-6%	-19%	·	26%	20µM*
O=C1NN(c2ccccc2)C(=O)/C1=C\c1ccc2c(c1)OCO2	?	-25%	-4%	4%	50µM*
CCCCc1c(C)nc2ccccc2c1SCCC(=O)O	-16%	?	-10%	20%	50µM*
COc1ccc2oc(=O)cc(CN3CCN(C(=O)c4ccccc4F)CC3)c2c1	-18%	-2%	·	?	-4%[59 µM]
C=CCn1c(SCc2ccc(F)cc2)nc2c1c(=O)[nH]c(=O)n2C	-8%	-6%	·	40%	?
COc1ccc(CN2CCSCC2)cc1C	8.9µM*	79µM*	·	?	10µM*
Cc1ccc(C(=O)NNC(=O)c2csc(N3CCOCC3)n2)o1	?	?	-4%	29%	-3%[0.501 µM]
COc1cccc(/C=N/n2c(C)nc3ccccc3c2=O)c1O	-12%	-21%	6%	19%	?
O=C1CC(c2ccccc2)c2cc(O)ccc2O1 (stereo unspecified)	?	2%	-1%	-14%	3.5µM*
CCCN(CCC)CCNC(=O)Cn1cnc2sc(C)c(S(=O)(=O)N3CCN(c4ccccc4OC)CC3)c2c1=O	-15%	2%	·	-4%	-2%[59 µM]
